A549 tox – A549 cytotoxicity, counter-screen for Nrf2 inhibitors; 0.16% of 390,000 active; Potency, µM (titrated, usually from 46 µM), without a hit: top-dose activity change, negative = cytotoxicity, actives largely listed as inhibitors; A549 ARE-Fluc cells, CellTiter-Fluor viability, 18-24 h; further: on the % scale 0 is the no-effect control and ±100 the full control effect
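A549 ARE-Fluc cells in 5% FBS OPTI-MEM, 5000 cells/well, rested 2 h then exposed to compounds in concentration-response for 18-24 h at 37 °C. Viability by CellTiter-Fluor fluorescence (Ex 405/Em 525) after 30 min; luciferase luminescence (BugLite, 15 min, RT) read afterwards.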
TrxR1 substrate – substrates of rat thioredoxin reductase 1; O89049; purified TrxR1 substrate turnover, NADPH consumption readout; Potency, µM (doses to about 114 µM), for the others: at the top dose activity change, negative = substrate turnover; 0.01% of 390,000 active; further: on the % scale 0 is the no-effect control and ±100 the full control effect; nearly all actives have a fitted effect of over 50% in size
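Rat TrxR1, dispensed at 90 nM, was prereduced with 400 uM NADPH (final) for 5 min at ~22 deg C, then incubated with compound 15 min before 400 uM selenite. A first-read NADPH fluorescence drop versus no-compound background flagged substrates.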
IDH1 R132H inh – blocks human mutant IDH1 R132H enzyme. 0.093% of 390,000 active. Potency, µM (highest dose often 76.6 µM), for inactives: at the top dose activity change, negative = inhibition, hits mostly inhibitors. IDH1-R132H enzyme, NADPH consumption, diaphorase/resazurin fluorescence; further: on the % scale 0 is the no-effect control and ±100 the full control effect; nearly all actives have a fitted effect of over 65% in size
Target sequence (O75874 whole entry R132H, stated change not applied): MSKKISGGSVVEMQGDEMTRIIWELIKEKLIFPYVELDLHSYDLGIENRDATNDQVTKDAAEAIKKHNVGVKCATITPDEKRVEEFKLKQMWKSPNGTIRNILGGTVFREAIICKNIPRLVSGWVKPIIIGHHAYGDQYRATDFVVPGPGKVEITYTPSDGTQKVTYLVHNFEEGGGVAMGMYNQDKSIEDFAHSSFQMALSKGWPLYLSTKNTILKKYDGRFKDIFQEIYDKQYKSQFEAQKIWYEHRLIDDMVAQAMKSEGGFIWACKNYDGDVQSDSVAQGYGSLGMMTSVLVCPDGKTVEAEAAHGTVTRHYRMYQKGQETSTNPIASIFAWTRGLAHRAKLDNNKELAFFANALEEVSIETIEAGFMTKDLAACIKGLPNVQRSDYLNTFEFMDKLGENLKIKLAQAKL
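IDH1-R132H (0.5 ug/mL dispensed) in pH 7.5 Tris buffer was preincubated 30 min with compound, then given a substrate mix of 0.016 mM NADPH and 2 mM alpha-KG for 80 min at room temperature; remaining NADPH was read by diaphorase/resazurin fluorescence.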
rTrxR1 inhibitor – inhibitors of rat thioredoxin reductase 1; recombinant rTrxR1, NADPH fluorescence consumption, selenite substrate; AID 588453; Potency, µM (top dose mostly 114 µM), inactives show at the highest dose activity change, negative = inhibition, most hits filed as inhibitors; 1% of 390,000 active; further: on the % scale 0 is the no-effect control and ±100 the full control effect; nearly all actives have a fitted effect of over 65% in size
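Rat TrxR1 (90 nM in the dispensed reagent) was pre-reduced with 400 uM NADPH for 5 min at room temperature, then incubated with compound for 15 min. After 400 uM selenite was added, NADPH fluorescence (Ex 340/Em 450 nm) was followed for 8 min.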
Nrf2 inh – blocks Nrf2 signaling | Potency, µM (highest dose often 46 µM), for inactives: top-dose activity change, negative = inhibition, hits mostly inhibitors | 2.1% of 360,000 active | A549 ARE-Fluc reporter, luciferase luminescence, 18-24 h | AID 504444; further: on the % scale 0 is the no-effect control and ±100 the full control effect; nearly all actives have a fitted effect of over 60% in size
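Nrf2 activity is the BugLite luminescence, read 15 min after reagent at room temperature, following CellTiter-Fluor cytotoxicity readout (30 min, 37C). Compound titrations were applied for 18-24 h to 5000 A549 ARE_Fluc cells/well in 5% FBS OPTI-MEM.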
Mito fusion yeast – inhibitors of mitochondrial division or activators of mitochondrial fusion. S. cerevisiae fusion-defective mutant growth rescue, CellTiterGlo 48 h. Potency, µM (highest dose often 46.1 µM), for inactives: at the top dose growth rescue (activation), hits mostly activators. 0.23% of 320,000 active. AID 485298; further: % of control where 0% means no effect; nearly all actives have a fitted effect of over 45% in size
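Growth-rescue viability read-out: after 48 h at the non-permissive 37C in glycerol/ethanol YPEG, yeast mitochondrial fusion mutants are measured by CellTiterGlo luminescence; compounds (23 nl pinned per well) restoring growth score as division inhibitors or fusion activators.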
Starred values were filed as active, the others as inactive; ? = inconclusive; . = no result shown; [ ] = dose if it differs, or a comment. In the library only some 3.1% were active in any assay of this set; here they are far more common. The call rests on the fitted dose curve; in most records, active means well fitted curve in the direction sought with a large enough effect; inconclusive means small, poorly fitted or top-dose-only effect, or another doubt; inactive means no such curve, though single readings can be large; an effect the other way counts as inactive or inconclusive. Potency means the concentration at half of the fitted maximal effect.

SMILES	A549 tox	TrxR1 substrate	IDH1 R132H inh	rTrxR1 inhibitor	Nrf2 inh	Mito fusion yeast
COc1ccccc1Oc1coc2cc(OC(=O)N3CCOCC3)ccc2c1=O	-8%	8%[57.1 µM]	0%	11%[57.1 µM]	-11%	-2%
O=C(N/N=C/c1ccc[nH]1)c1ccc(O)cc1	-15%	-7%	-2%	-16%	-7%	-4%
O=C1c2ccccc2C(=O)N1c1ccc2ccccc2n1	-11%	.	.	.	-6%	.
O=C(c1ccc(S(=O)(=O)c2cccc(Cl)c2)c([N+](=O)[O-])c1)N1CCN(c2ccccn2)CC1	?	-6%[57.1 µM]	0%	?	16µM*	?
COc1ccccc1N(C)S(=O)(=O)c1ccc(C(=O)Nc2ccc3nc(C)sc3c2)cc1	-12%	1%	1%	2%	18µM*	?
Cc1cccc(N2CCN(C(=O)Cn3cnc4c3c(=O)n(C)c(=O)n4C)CC2)c1C	-7%	-6%	15%	-11%	-35%	1%
Cc1c(CCCl)c(Cl)n2c(nc3ccccc32)c1C#N	?	12%	1%	2.2µM*	?	.
O=C(Nc1ccc(Cl)cc1)N1CCN(c2ccc3nnc(-c4ccccc4)n3n2)CC1	-22%	14%	12%	29%	26µM*	.
Cc1ccc(NC(=O)CCSc2nc(-c3ccco3)cc(C(F)(F)F)n2)cc1F	-3%	1%	0%	9%	10µM*	.
CCCN1C(=O)S/C(=C\c2ccc(N3CCOCC3)cc2C)C1=O	.	.	.	.	.	0%
Oc1ccc(NCc2ccccc2OCc2ccccc2F)cc1	-13%	-2%	12%	?	?	0%
C(=C\c1ccnc2ccccc12)/c1ccc(N2CCN(c3ccc(/C=C/c4ccnc5ccccc45)cc3)CC2)cc1	.	-1%[0.0914 µM]	.	6%	.	.
CC1(C)CCc2cc(O)ccc2O1	.	2%	.	17%	.	.
O=C(O)C1=C[C@H](c2csc3ccccc23)C[C@H](OCc2ccc(CO)cc2)O1	-2%	3%[57.1 µM]	-2%	9%[57.1 µM]	-11%	-5%
COC(=O)N1C(=O)[C@@](c2ccccc2)(C(C)C)N1C(=O)OC	-17%	-1%	-1%	18µM*	?	0%
CCOc1ccc(NC(=O)c2oc3ccccc3c2NC(=O)c2c(F)cccc2F)cc1	0%	19%	23%	56µM*	-7%	.
CCc1cc2c(N3CCN(c4ccccc4)CC3)ncnc2s1	-10%	-5%	-1%	-9%	18µM*	7%
Cc1nn(-c2ccccn2)c2c1-c1nc(N)sc1CC2	.	-19%	.	?	.	.
CCC(C)NC(=O)CS(=O)Cc1nc(-c2ccccc2C)oc1C (stereo not drawn)	2%	18%[57.1 µM]	0%	7.1µM*	18%	2%
CCOc1ccc(-n2c(Cc3ccccc3)nnc2SCc2nc(-c3cccs3)no2)cc1	?	-4%	15%	21%	18µM*	.
CS(=O)(=O)c1cc([N+](=O)[O-])c(Sc2nc3ccccc3[nH]2)c([N+](=O)[O-])c1	23µM*	-7%	1%	1.3µM*	.	7%
COc1ccc(S(=O)(=O)NCC(c2ccco2)N2CCOCC2)cc1C (stereo not drawn)	2%	-2%[57.1 µM]	-3%	9%[57.1 µM]	.	.
Cc1cccc2nc(-c3ccccn3)c(Nc3ccccc3)n12	-26%	5%	-11%	16%	10µM*	.
CC(=O)Oc1ccc(C(=O)O)cc1OC(C)=O	1%	0%	7%	27%	-8%	-7%
COc1ccc(-c2ccc([C@H]3[C@@H]4C=CCC[C@@]4(C)C(=O)N3Cc3ccccc3)c(F)c2)cc1OC	-6%	18%[57.1 µM]	-6%	58%	21µM*	-3%
SMILES	A549 tox	TrxR1 substrate	IDH1 R132H inh	rTrxR1 inhibitor	Nrf2 inh	Mito fusion yeast
CCOC(=O)CNC(=O)CN1CCCN(S(=O)(=O)c2ccc(Br)s2)CC1	16%	0%	15%	16µM*	8%	2%
CCc1nn(CC(=O)N2CCN(c3cccc(Cl)c3)CC2)c(=O)c2cc3sccc3n12	2%	5%	-13%	12%	1%	.
Cc1ccc(N2CC(NC(=O)c3ccc(Br)o3)CC2=O)cc1C (stereo not drawn)	11%	-6%[57.1 µM]	29%	11%[57.1 µM]	.	.
CCCCN1C(=O)C(O)(CC(=O)c2ccco2)c2cc(Br)ccc21 (stereo not drawn)	13%	6%[57.1 µM]	-5%	19%[57.1 µM]	4%	3%
Cc1cccc(C)c1NC(=O)CSc1nnc(-c2ccco2)c(-c2ccco2)n1	-15%	4%	1%	3.2µM*	-5%	2%
CCOCCCn1c(SCC(=O)Nc2ccccc2OC)nc2c(oc3ccccc32)c1=O	-7%	-11%	5%	-4%	?	.
O=[N+]([O-])c1ccc(Sc2cccc[n+]2[O-])c2nonc12	18µM*	-1%[57.1 µM]	8%	1.6µM*	?	-29%
CCOC(=O)c1ccc(NC(=O)c2cc3c(=O)n(C)c4ccccc4c3n2C)cc1	-1%	3%	-6%	26%	4%	.
C(=C\c1ccccn1)/c1ccncc1	-3%	0%	-2%	7%[57.1 µM]	11%	-7%
O=[N+]([O-])c1cccc2[nH]cnc12	.	-6%	.	-1%	.	.
c1ccc(N2CCN(c3nc(-c4ccccn4)nc4ccccc34)CC2)cc1	?	-1%	1%	?	16µM*	-4%
CCN1CCC(O)(/C=C/c2ccc(C(C)C)cc2)C(C(=O)/C=C/c2ccc(C(C)C)cc2)C1 (stereo not drawn)	?	-14%	-14%	7.9µM*	-22%	.
COc1ccc(C(=O)Nc2nc3cc4c(cc3s2)OCCO4)c(OC)c1	-4%	71%	6%	73%	21µM*	3%
COc1cccc(-c2nc3c(c(C)nn3-c3ccccc3)c3cc(OC)c(OC)cc23)c1	2%	31%	?	10%	6%	.
Cn1c(=O)c2c(nc(NCCc3ccccc3)n2CC(=O)NCCc2ccccc2)n(C)c1=O	0%	-8%	-1%	-3%	-2%	6%
CNc1ccc(C(=O)Oc2cc(O/N=[N+](\[O-])N(C)C)c([N+](=O)[O-])cc2[N+](=O)[O-])cc1	?	-25%	.	25µM*	?	.
O=C(O)C(C(=O)/C=C/c1ccco1)=C1SCCS1	?	-11%	1%	25µM*	?	2%
CCc1nnc(NC(=O)c2cc(S(=O)(=O)N(CC)CC)ccc2Cl)s1	-17%	-2%	0%	12%	16µM*	-1%
Cc1ccc(SCc2c(-c3ccccc3)nn(C)c2Cl)cc1	14%	-7%	5%	0%	-27%	4%
COC(=O)c1ccc(Oc2cc(C)nc(NCc3ccccc3)n2)cc1	-10%	-3%	16%	-7%	-11%	3%

High-throughput results as filed in PubChem BioAssay.
